High-throughput results: PubChem BioAssay, National Center for Advancing Translational Sciences (NCATS)
NTMT1 inhibitor = blocks human N-terminal methyltransferase 1 activity; Potency, µM (highest dose often 114 µM), for inactives: at the top dose activity change, negative = inhibition, actives largely listed as inhibitors; Q9BV86; NTMT1 MTase-Glo SAH luminescence, purified enzyme; actives 2.5% (n = 59,000);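 further: potency means the concentration at half of the fitted maximal effect; plate controls were DMSO vehicle for no effect and no enzyme for full effect; nearly all actives have a fitted effect of over 65% in size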
Target sequence (Q9BV86 whole entry, looked up): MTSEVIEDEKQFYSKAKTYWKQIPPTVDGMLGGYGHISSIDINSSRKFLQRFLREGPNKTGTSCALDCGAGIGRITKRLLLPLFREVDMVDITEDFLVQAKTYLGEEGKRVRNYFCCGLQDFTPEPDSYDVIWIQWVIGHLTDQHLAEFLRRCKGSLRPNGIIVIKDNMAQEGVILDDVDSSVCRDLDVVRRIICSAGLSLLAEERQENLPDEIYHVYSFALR
OvCa metastasis = inhibitors of ovarian cancer cell adhesion and invasion in omental model. SKOV3ip1-GFP adhesion/invasion on 3D omental model, fluorescence. Potency, µM (titrated, usually from 45.8 µM), for the others: at the highest dose activity change, negative = inhibition, most hits filed as inhibitors. actives 0.1% (n = 46,000). AID 1963576;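 further: potency means the concentration at half of the fitted maximal effect; plate controls were DMSO wells for no effect and tomatine positive control wells for full effect; nearly all actives have a fitted effect of over 65% in size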
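qHTS, 4-pt dose (0.36-46 umol/L); SKOV3ip1-GFP, 1,200 cells/well, no FBS; primary omental fibroblast/mesothelial co-culture 48 h pre-grown; 2 h RT + 16 h 37 C; PBS wash, 4% PFA; GFP count 488/509 nm.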
FH mod = Identification of activators of human fumarate hydratase by quantitative high-throughput screening; Fumarate hydratase, mitochondrial (Homo sapiens), P07954; FH coupled MDH/diaphorase resazurin fluorescence, 15 min; Potency, µM (titrated, usually from 79.9 µM), without a hit: at the highest dose activity change, negative = inhibition, most hits filed as inhibitors; actives 0.22% (n = 54,000); further: potency means the concentration at half of the fitted maximal effect; on the % scale 0 is the no-effect control and ±100 the full control effect; the screen sought activators but most active calls are inhibition curves; nearly all actives have a fitted effect of over 45% in size
DRV1 agonist = activates human resolvin D1 receptor GPR32 | O75388 | CHO-K1 GPR32 beta-arrestin PathHunter luminescence, 90 min; zero percent set by DMSO-only wells | activation, % at 76.9 µM | actives 2.5% (n = 48,000) | AID 1346428;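 active means activation of at least 60% and not above a set upper limit, about 1 call in 100 departs from these limits; inconclusive means activation of 40% to 60%, or above that upper limit; inactive means activation under 40%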; further: 0% is about no effect
Target sequence (O75388 whole entry, looked up): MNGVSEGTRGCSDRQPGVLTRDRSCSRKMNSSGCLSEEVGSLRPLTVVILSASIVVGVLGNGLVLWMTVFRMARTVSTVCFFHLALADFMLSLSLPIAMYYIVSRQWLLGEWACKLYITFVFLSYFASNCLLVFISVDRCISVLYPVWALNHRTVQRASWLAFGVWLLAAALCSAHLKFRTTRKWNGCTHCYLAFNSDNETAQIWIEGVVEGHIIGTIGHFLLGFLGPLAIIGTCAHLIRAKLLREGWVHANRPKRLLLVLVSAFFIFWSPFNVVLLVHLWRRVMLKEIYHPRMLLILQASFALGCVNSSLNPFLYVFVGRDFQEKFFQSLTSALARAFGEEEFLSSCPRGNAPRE
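Agonism was scored as beta-arrestin recruitment to ProLink-fused GPR32 in stably transfected CHO-K1 cells, giving a chemiluminescent beta-Gal signal; compounds were incubated 90 min at 37 °C.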
Active calls of the source: *; i = inactive; ? = inconclusive; . = not tested or not shown; ! = not confirmed by another sample; [ ] = another dose, or the depositor's remark. Hits are enriched below; roughly 3.9% of the tested compounds scored in any of these assays. Unless noted, the call rests on the fitted dose curve; in most records, active means well fitted curve in the direction sought with a large enough effect; inconclusive means small, poorly fitted or top-dose-only effect, or another doubt; inactive means no such curve, though single readings can be large; an effect the other way counts as inactive or inconclusive.

SMILES	NTMT1 inhibitor	OvCa metastasis	FH mod	DRV1 agonist
C=C(CC)C(=O)c1ccc(OCC(=O)O)c(Cl)c1Cl	-9%[57.5 µM]	.	-6%[53.3 µM]	90*
CC(=O)c1cc(-c2ccccc2)n(CC(=O)NCc2ccccc2C)c1C	.	-6%	.	80*
COCCn1ccc2c(OCC(=O)Nc3c(C)cc(C)cc3C)cccc2c1=O	16%	6%	0%	-10
CCCn1c(/C=C/c2ccccc2)nc2ccccc21	?	-1%	-9%	2
OC1CCC([C@H](O)C[C@H]2c3c(F)cccc3-c3cncn32)CC1 (some centres not stated)	10%	.	.	.
O=S(=O)(Nc1cnc2ccccc2c1)c1ccc(NCc2ccc(Br)cc2O)cc1	-4%	.	.	.
Cc1ccc(S(=O)(=O)NCCc2csc(-c3cccc(F)c3)n2)cc1	-1%	i	?	80*
O=C(Nc1sc2c(c1C(=O)Nc1cccc(Cl)c1)CCCC2)c1cccs1	25µM*	i	9%	-4
O=C(Nc1cccc(Cl)c1)C1CCCN(c2ncnc3c2nc2n3CCCCC2)C1 (configuration not stated)	?	-16%	-14%	67*
COc1ccc(Nc2c(-c3ccc(Cl)cc3)nc3cnccn23)cc1OC	-1%	10%	-28%	97*
CCC(=O)N1CCc2cc(Br)cc(S(=O)(=O)N3CCCC(C(=O)Nc4ccc(OC)cc4OC)C3)c21 (configuration not stated)	89µM*	6%	-41%	2
CCOc1ccc(-c2cc(CCCC(=O)NCCc3cc(OC)c(OC)c(OC)c3)no2)cc1	-1%	-1%	-1%	72*
Cc1ccc(-n2c(C)cc(/C=C(\C#N)C(=O)Nc3ccc(C)c(C)c3)c2C)cc1	4%	i	-8%	12
O=C(Nc1cccc(C(F)(F)F)c1)Nc1cc(S(=O)(=O)NC2CC2)ccc1-c1ccsc1	3%[57.5 µM]	-15%	19µM*!	.
Cc1ccc(CNc2ncnc3c2cnn3-c2ccc(C)cc2C)cc1	5%	-14%	?	61*
Cc1ccc(CNCc2c(C(=O)O)c(C)n(Cc3ccc(C)cc3)c2C)cc1	-22%	-1%	-13%	5
CC(=O)c1cc(-c2ccc(F)cc2)n(CCC(=O)NCc2ccccc2C)c1C	.	-6%	.	-10
CCN1C(=O)c2cccc3c(S(=O)(=O)Nc4ccc(O)c(C(=O)O)c4)ccc1c23	-15%	16%	32µM*	-36
CSc1ccc(CCNC(=O)Cn2ncc3c(=O)oc4ccccc4c32)cc1	?	i	-1%	67*
C=C1C(=O)O[C@@H]2C[C@@]3(C)CCC[C@H](C)C3=C[C@H]12	11%[57.5 µM]	.	5%	.
CCSc1nn(CC(=O)Nc2ccc(C(=O)OC)cc2)c(N)c1S(=O)(=O)c1ccc(C)cc1	-3%	-2%	?	11
Cc1cc(C)cc(N(CC(=O)Nc2ccc(C)cc2Cl)S(=O)(=O)c2c(C)[nH]c(=O)[nH]c2=O)c1	19%	-2%	-16%	79*
CC1(C)CC[C@]2(C(=O)O)CC[C@]3(C)C(=CCC4[C@@]5(C)C[C@@H](O)[C@H](O)C(C)(C)C5CC[C@]43C)C2C1 (some centres not stated)	17%[29.8 µM]	.	-8%[53.3 µM]	.
CN(C)c1ccc2c(=O)n3nc(Nc4ccc5c(c4)CCC5)sc3nc2c1	4%[57.5 µM]	.	.	.
Cc1cc(NC(=O)c2csc(NC(=O)Cc3ccc(Cl)c(Cl)c3)n2)no1	12%	.	.	.
SMILES	NTMT1 inhibitor	OvCa metastasis	FH mod	DRV1 agonist
CCCCC(C)(C)[C@H](O)C=C[C@H]1[C@H](O)CC(=O)[C@H]1CC=CCCCC(=O)O	50µM*	-15%	-10%[53.3 µM]	.
CC(C)(O)CC(CO)NC(=O)CC(O)CC(=O)Cc1ccccc1 (configuration not stated)	19%[29.8 µM]	.	2%[53.3 µM]	.
COc1ccc(-c2coc3c2c(C)cc2oc(=O)c(CC(=O)O)c(C)c23)cc1	-16%	-7%	?	5
CCc1cccc(NC(=O)c2ccc3c(=O)n4nc(Nc5ccccc5OC)sc4nc3c2)c1	-10%	i	2%	6
CCOc1ccc(OCC)c(Nc2nc3ccccc3c3nnc(C)n23)c1	9%	i	1%	-9
CC(C)N(Cc1ccccc1)C(=O)c1cc2ccc3cccnc3c2[nH]1	-3%	7%	?	12
COc1cc(N)c(Cl)cc1C(=O)NC1CCN(CCCOc2ccc(F)cc2)CC1OC (configuration not stated)	-13%[57.5 µM]	.	-1%[53.3 µM]	64*
CN1CCCN=C1/C=C/c1cccs1	50µM*!	.	5%[53.3 µM]	-2
CCN(CC)CCOc1ccc(C(=C(Cl)c2ccccc2)c2ccccc2)cc1	-25%[57.5 µM]	4%	6%[53.3 µM]	.
CCCCCCCCCCCCCCCC[N+](C)(C)Cc1ccccc1	22µM*	.	-13%[53.3 µM]	12
c1cncc(CNc2ncnc3ccc(-c4ccoc4)cc23)c1	-9%	.	.	.
COc1cccc(CNc2ccc(S(=O)(=O)Nc3cccc4ccncc34)cc2)c1O	18%	.	.	.
COc1cc(-c2nc3sccn3c2Nc2c(C)cccc2C)ccc1O	?	9%	16µM*	-17
Cc1noc(C)c1S(=O)(=O)Nc1ccc(C(=O)Nc2ccc(Br)cc2)cc1	7%	i	?	95*
Cc1ccc(-c2cnc(N3CCC(C(N)=O)CC3)s2)cc1	9%	.	.	.
COc1cccc(C2c3c(ncn(-c4ccccn4)c3=N)Oc3ccc4ccccc4c32)c1 (configuration not stated)	6%[57.5 µM]	.	.	.
CCCc1ccc(S(=O)(=O)N2CCC(c3nnc(-c4cccc(C)c4)o3)CC2)cc1	79µM*	-8%	?	-18
CCN(CC)CCNC(=O)c1c(C)[nH]c(/C=C2\C(=O)Nc3ccc(Cl)cc32)c1C	25µM*	.	-19%	.
COC(=O)c1cccc(NC(=O)c2nsc3ccccc23)c1	45µM*	?	-8%	-22
CC(C)(C)c1ccc(S(=O)(=O)c2cnc(SCC(=O)Nc3ccc(F)c(Cl)c3)[nH]c2=O)cc1	25µM*	-8%	?	-13
COc1ccc(OC2OC(CO[C@@H]3O[C@@H](C)[C@H](O)[C@@H](O)[C@H]3O)C(O)C(O)C2O)cc1OC (some centres not stated)	-10%[29.8 µM]	.	16%[53.3 µM]	.
CN1C(=O)C(C)(C)c2cc(S(=O)(=O)N3CCCC3C(=O)Nc3ccc(F)cc3)ccc21 (configuration not stated)	16%	3%	1%	-2
O=C(c1cc2ccc3cccnc3c2[nH]1)N1CCN(c2cccc(Cl)c2)CC1	-3%	-9%	-34%	-10
